# Source: PubChem BioAssay
# A selection: hits, their analogues and other compounds. The true share with any hit is near 1.1%.
# CtBP-E1A blk: blocks the CtBP interaction with E1A. AlphaScreen GST-E1A/His-CtBP binding, 1536-well; hits give low values. activity change, % (test concentration not listed). 0.49% of 340,000 active; also: % is scaled to controls: 0 for no effect and ±100 for the full control effect
#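 Steps: dispense buffer (Tris pH 8.0, NaCl 300 mM, TCEP 1 mM, BSA, Tween 20); add 5X protein mix (GST-E1A, His-CtBP, 125 nM each); pin 23 nL compound; 2 h at 37 °C, dark; add 5X beads (50 ug/mL); 1 h; read.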
# uPA generation: blocks generation of uPA at the cell surface | 0.31% of 330,000 active | cell surface uPA generation assay, qHTS | Potency, µM (series often up to 38.3 µM), for inactives: top-dose activity change, negative = inhibition, usual class: inhibitors; active = well fitted inhibition curve with a large enough effect; inconclusive = small, poorly fitted or top-dose-only effect; inactive = no such curve, though single readings can be large or run the other way; tested in mouse RAW 264.7 cells; also: potency is read from the fitted curve at half-maximal effect; % is scaled to controls: 0 for no effect and ±100 for the full control effect; nearly all actives have a fitted effect of over 55% in size
# MBNL1-CUG inh: MBNL1-poly(CUG) RNA binding inhibition. Q9NR56. TR-FRET MBNL1-His/biotin-(CUG)12 binding, 665/545 ratio. Potency, µM (top dose mostly 57.5 µM), for the others: at the highest dose activity change, negative = inhibition, hits mostly inhibitors. 0.036% of 280,000 active. AID 2675; active = well fitted inhibition curve with a large enough effect in the signal ratio, with a control signal flat, not every such curve was filed as active; inconclusive = small, poorly fitted or top-dose-only effect, or effect the other way, or a change in a side signal; inactive = no such curve, though single readings can be large or run the other way; the % refers to the signal ratio; also: potency is read from the fitted curve at half-maximal effect; % is scaled to controls: 0 for no effect and ±100 for the full control effect
# Target sequence (Q9NR56 whole entry, looked up): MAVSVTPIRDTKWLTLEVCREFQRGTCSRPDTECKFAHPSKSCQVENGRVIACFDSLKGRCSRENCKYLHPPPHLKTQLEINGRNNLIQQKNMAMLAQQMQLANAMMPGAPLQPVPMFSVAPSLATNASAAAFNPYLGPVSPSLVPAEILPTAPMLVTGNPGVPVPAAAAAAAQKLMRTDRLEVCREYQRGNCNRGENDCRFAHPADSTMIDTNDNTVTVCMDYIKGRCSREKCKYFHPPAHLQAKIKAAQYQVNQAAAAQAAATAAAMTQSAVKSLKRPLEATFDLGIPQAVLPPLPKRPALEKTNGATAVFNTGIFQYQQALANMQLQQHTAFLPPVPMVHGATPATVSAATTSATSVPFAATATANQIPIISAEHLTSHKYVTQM
#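 Ratiometric TR-FRET (665 over 545 nm, excitation 340 nm) tracks disruption of MBNL1-His/biotin-(CUG)12 complex after 60 min at room temperature, with compounds at 92 nM to 58 uM final.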
# Mito fusion yeast: inhibitors of mitochondrial division or activators of mitochondrial fusion; S. cerevisiae fusion-defective mutant growth rescue, CellTiterGlo 48 h; Potency, µM (series often up to 46.1 µM), for inactives: at the top dose growth rescue (activation), most hits filed as activators; 0.23% of 320,000 active; active = well fitted activation curve with a large enough effect; inconclusive = small, poorly fitted or top-dose-only effect; inactive = no such curve, though single readings can be large or run the other way; also: potency is read from the fitted curve at half-maximal effect; % of control where 0% means no effect; nearly all actives have a fitted effect of over 45% in size
#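 S. cerevisiae fusion-defective temperature-sensitive mutants (e.g. fzo1-1, mgm1-5) grown 48 h at 37C in YPEG (ethanol/glycerol non-fermentable) medium with 23 nl compound per well; growth rescue read as CellTiterGlo luminescence.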
# Six1-Eya2 blk: inhibitors of human Six1/Eya2 interaction. Q15475+O00167. AlphaScreen GST-Six1/His-Eya2 binding, biochemical; hits give low values. activity change, % (concentration not given with the values). 0.56% of 360,000 active; also: % is scaled to controls: 0 for no effect and ±100 for the full control effect
#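 Homogeneous AlphaScreen proximity assay pairing GST-Six1 with His-tagged Eya2 (added as 5X mix: 250 nM and 500 nM) in 50 mM Tris pH 8.0, 300 mM NaCl, 1 mM TCEP. Glutathione donor and nickel acceptor beads; 1 h, 37 °C, dark.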
# * = called active by the depositor; ? = inconclusive; . = not tested or not shown; ! = not confirmed by another sample; [ ] = remark or other dose. Rule as the data show it, unless noted: active = activity change below about -65%; inconclusive = mostly about -30% to -63%; inactive = weaker than that.
SMILES,CtBP-E1A blk,uPA generation,MBNL1-CUG inh,Mito fusion yeast,Six1-Eya2 blk
COc1ccc(-c2c(-c3cc(OC)cc(OC)c3)n(C)c3ccc(-c4ccc(S(N)(=O)=O)cc4)cc23)cc1,-15.8,?,.,4.1%,-25.6
CCN(CC)C(=O)c1ccc2c(c1)C1C(Cl)C(Sc3ccccc3[N+](=O)[O-])CC1C(C(=O)O)N2 (stereo unspecified),?,5.3%,.,2.4%,?
CCCCC(=O)N/N=C/c1c(O)n(C2CC2)c(=S)[nH]c1=O,4.1,-0.7%,12.0%,-2.8%,0.1
Cn1cc(C(=O)CCl)c2ccccc21,.,?,3.4%,-12.6%,0.4
COc1ccc(CN2Cc3cnnn3-c3ccccc3C2C#N)cc1 (stereo unspecified),-12.4,5.62µM*,.,.,-8.4
Nc1ccc(CCN2CCN(c3cccc(C(F)(F)F)c3)CC2)cc1,-21.5,-14.6%,.,9.2µM*,-4.2
COc1cc2c(c(OC)c1OC)-c1ccc(O)c(=O)cc1[C@@H](NC(C)=O)CC2,-1.2,8.91µM*,.,.,-23.7
CC1(C)OC1COc1c2occc2cc2ccc(=O)oc12 (stereo unspecified),2.1,?,-14.2%,5.9%,0.8
O=c1[nH]c(=O)n(-c2cccc3ccccc23)c(O)c1C=NCCCn1ccnc1,1.1,2.1%,-14.0%,-1.5%,1.5
Cc1ccc(N2C(=O)NC(=O)/C(=C/C=C/c3ccco3)C2=O)cc1,1.9,-14.3%,?,-8.6%,-2.9
O=C(/C=C/c1ccccc1)NC(NC(=S)Nc1cc(Cl)ccc1Cl)C(Cl)(Cl)Cl (stereo unspecified),-1.7,?,-4.8%,-4.8%,1.3
CN1Cc2cnnn2-c2ccccc2C1C#N (stereo unspecified),-28.1,?,.,.,-0.1
CCn1c(C)c(C(=O)O)c2cc(OC)ccc21,4.1,1.4%,-3.7%,1.2%,1.8
O=C(NCc1cccs1)c1cc(C2CC2)on1,-5.6,?,2.6%,-2.5%,0.5
COc1ccc(-c2cc(=NCCCCCC(=O)O)c3cc(C)ccc3o2)cc1,-90.4*,-1.4%,?,0.3%,-83.0*
O=C(Nc1nnc(-c2ccc3c(c2)CCCC3)o1)c1ccccc1,-8.9,10µM*,-1.8%,24.3%,4.6
CCCCC(=O)N/N=C/c1c(O)n(-c2cccc3ccccc23)c(=O)[nH]c1=O,.,17.3%,.,-2.9%,-70.8*
Cc1ccc(-c2cc(-c3ccccc3)cc(-c3ccccc3)[n+]2-c2ccccc2)cc1,-9.6,10µM*,.,0.9%,-3.6
C=C1C(=O)[C@@]23[C@H](O)C[C@@H]4C(C)(C)CC[C@H](O)[C@@]4(C)[C@@H]2CC[C@@H]1[C@H]3O,-5.0,?,-9.6%,0.7%,8.1
Clc1ccc2c(c1)C(c1ccccc1Cl)=NCc1nnc(N3CCN(CCSc4ccccc4)CC3)n1-2,-19.9,-11.3%,2.7%,8.0%,-2.8
CCN(CC)C(=O)[C@H]1C[C@H](CC(=O)NCc2ccc(OC)c(OC)c2)C(=O)N2CCc3c([nH]c4ccc(Cl)cc34)[C@]12C,-9.2,10µM*,.,.,-8.9
Cc1c2ccncc2c(C)c2c1[nH]c1ccccc12,7.9,0.891µM*,?,?,-2.5
CC(C)N(C(=O)Cn1c(=O)oc2ccccc21)c1ccccc1,.,15.2%,-6.7%,1.6%,8.0
CCCCCC(=O)N[C@@H](c1ccccc1)[C@@H](O)C(=O)O[C@H]1C[C@@]2(O)[C@@H](OC(=O)c3ccccc3)C3[C@](C)(C(=O)[C@H](O)C(=C1C)C2(C)C)[C@@H](OC1OCC(O)C(O)C1O)C[C@H]1OC[C@@]31OC(C)=O (stereo partly specified),-21.6,?,6.8%,3.5%,-89.7*
CN1CCc2c(C#N)c(Cl)nc(Cl)c2C1,.,11.2µM*,21.9%,2.4%,4.3
SMILES,CtBP-E1A blk,uPA generation,MBNL1-CUG inh,Mito fusion yeast,Six1-Eya2 blk
CCCCC(=O)N/N=C/c1c(O)n(CCCC)c(=S)[nH]c1=O,-65.8*,8.5%,.,0.0%,-73.6*
COC(=O)C1=C(c2ccccc2OCc2ccccc2)C[C@@H]2CC[C@H]1N2C(=O)NCc1ccccc1,-8.7,-20.2%,.,?,-12.7
CC(C)=CCOc1c2occc2cc2ccc(=O)oc12,4.7,-16.9%,18.3%,16.4µM*!,0.4
Cc1n[nH]c(C)c1CCCCOc1ccccc1[N+](=O)[O-],.,?,5.7%,-2.5%,-9.4
CN1CCc2nc(N)c(C#N)c(-c3ccccc3)c2C1,3.1,3.3%,17.8%,0.1%,-1.6
O=[N+]([O-])NC1=NCCN1Cc1ccc(Cl)nc1,1.8,1.12µM*,-5.2%,-0.8%,4.3
COc1ccc(-c2cc(=Nc3cccc(C(=O)O)c3)c3cc(C)ccc3o2)cc1,1.6,-7.2%,12.8%,9.5%,-1.6
N[C@@H](Cn1ccc(=O)c(O)c1)C(=O)O,.,.,.,-12.8%,.
N[C@@H](Cc1ccc(N(CCCl)CCCl)cc1)C(=O)O,-1.7,2.51µM*,.,-1.0%,-1.1
O=c1c2ccccc2nc(/C=C/c2cccnc2)n1Cc1ccccc1,1.0,-10.8%,?,?,-71.0*
CCCCn1c(NC(=O)c2ccc(Br)o2)c(C(=O)OCC)c2nc3ccccc3nc21,-12.8,-2.0%,-8.3%[11.5 µM],8.91µM*,17.1
Cn1c(=O)c2c(nc(N/N=C/c3c(O)n(-c4ccccc4)c(=S)[nH]c3=O)n2C)n(C)c1=O,-84.2*,-1.5%,-4.1%,-0.2%,-84.0*
CCN(CC)C(=O)c1ccc2c(c1)C1C=CCC1C(C(=O)O)N2 (stereo unspecified),.,3.8%,?,-3.4%,-74.8*
Cc1cc(Cl)nc(N)n1,10.2,0.8%,0.5%,1.2%,13.6
Clc1ccc(CCC(Cn2ccnc2)Sc2c(Cl)cccc2Cl)cc1 (stereo unspecified),-21.5,?,.,0.562µM*,-14.3
CC1=Nc2cc(C(=O)N3CCC4(CC3)OCCO4)ccc2Sc2ccc(Cl)cc21,-0.1,2.8%,-5.2%,15.8µM*,-0.9
Nc1ccc(CCN2CCCC2)cc1,.,16.9%,-7.6%,0.6%,-1.8
OC[C@H]1O[C@@H](n2cnc3cc(Cl)c(Cl)cc32)[C@H](O)[C@@H]1O,0.7,8.91µM*,.,0.2%,1.9
COc1cc2c(c(OC)c1OC)-c1ccc(O)cc1C(NC(C)=O)CC2 (stereo unspecified),-2.1,-16.6%,.,.,-0.4
Cc1nn(-c2nccs2)c2c1C(=O)CC(C)(C)C2Br (stereo unspecified),4.6,?,.,.,0.6
COc1ccc(C[C@@H]2c3cc(O)c(OC)cc3CCN2C)cc1O,-20.9,12.2%,-14.0%,-4.3%,0.8
CCCn1c(C)c(C(=O)c2ccc3ccccc3c2)c2ccccc21,.,.,.,13µM*,.
CN(C)C(=O)CCc1ccc2c3c([nH]c2c1)[C@]1(CCC2CCCC2)[C@@H](C(=O)N2CCOCC2)C[C@H](CC(=O)NCCC2=CCCCC2)C(=O)N1CC3,-1.7,?,.,.,-11.8
